High-throughput results as filed in PubChem.
The list is not random: actives were taken first. Their share in the collection is about 13%.
G9a block = qHTS Assay for Inhibitors of Histone Lysine Methyltransferase G9a | hit rate 8.8% among 350,000 | AID 504332, 2011 | Potency, µM (doses to about 102 µM), for the others: at the highest dose activity, negative = inhibition, actives largely listed as inhibitors | G9a H3K9 monomethylation, AlphaScreen, 2 h | Histone-lysine N-methyltransferase EHMT2 (Homo sapiens), Q96KQ7; also: potency is read from the fitted curve at half-maximal effect; % is scaled to controls: 0 for no effect and ±100 for the full control effect; nearly all actives have a fitted effect of over 75% in size
Target sequence (Q96KQ7 913-1193 limits assumed): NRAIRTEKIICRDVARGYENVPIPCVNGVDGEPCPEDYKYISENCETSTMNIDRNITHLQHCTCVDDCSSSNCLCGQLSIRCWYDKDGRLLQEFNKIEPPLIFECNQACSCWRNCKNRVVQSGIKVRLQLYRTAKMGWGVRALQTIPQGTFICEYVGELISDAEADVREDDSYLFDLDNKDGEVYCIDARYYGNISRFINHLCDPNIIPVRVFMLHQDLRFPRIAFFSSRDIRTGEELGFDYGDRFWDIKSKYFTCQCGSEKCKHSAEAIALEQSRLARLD
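Enzyme 20 nM + cpd, 15 min RT; add b-H3K9 pep 500 nM / SAM 20 uM; 2 h RT; anti-H3K9me1 Ab 0.5 ug/mL + SA donor / anti-rabbit acceptor beads 20 ug/mL each, 10 min; AlphaScreen read.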
Sfp PPTase inh = qHTS Assay for Inhibitors of Bacillus subtilis Sfp phosphopantetheinyl transferase (PPTase); 4'-phosphopantetheinyl transferase ffp (Bacillus subtilis), Q9F4F7; Potency, µM, for the others: largest response in the series, negative = inhibition, usual class: inhibitors; Biochemical Sfp PPTase activity, qHTS; hit rate 3.5% among 310,000;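 also: the enzyme is Sfp with the accession as filed and its product quenches rhodamine fluorescence; potency is read from the fitted curve at half-maximal effect; 0% = enzyme reaction without inhibitor and -100% = no enzyme wells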
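Reaction rates are the 30-min fluorescence difference (ex 525, em 598 nm) in wells containing 15 nM Sfp, 5 uM rhodamine-CoA and 12.5 uM BHQ-2-YbbR at pH 7.6 with 10 mM MgCl2.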
ALDH1A1 inh = qHTS Assay for Inhibitors of Aldehyde Dehydrogenase 1 (ALDH1A1) | Purified ALDH1A1, NADH fluorescence, propionaldehyde substrate | hit rate 7.3% among 220,000 | Aldehyde dehydrogenase 1A1 (Homo sapiens), P00352 | Potency, µM (top dose mostly 75.3 µM), inactives show at the top dose activity, negative = inhibition, hits mostly inhibitors; active = well fitted inhibition curve with a large enough effect, not every such curve was filed as active; inconclusive = small, poorly fitted or top-dose-only effect, or another doubt; inactive = no such curve, though single readings can be large or run the other way;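 also: potency is read from the fitted curve at half-maximal effect; plate controls were no enzyme wells and a reference inhibitor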
JMJD2E inh = qHTS Assay for Inhibitors of Human Jumonji Domain Containing 2E (JMJD2E); Lysine-specific demethylase 4E (Homo sapiens), B2RXH2; JMJD2E catalytic domain, FDH-coupled NADH fluorescence (FDH is formaldehyde dehydrogenase); Potency, µM (doses to about 57.1 µM), without a hit: top-dose activity change, negative = inhibition, usual class: inhibitors; hit rate 1.6% among 230,000; active = well fitted inhibition curve with a large enough effect, not every such curve was filed as active; inconclusive = small, poorly fitted or top-dose-only effect, or another doubt; inactive = no such curve, though single readings can be large or run the other way;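 also: potency is read from the fitted curve at half-maximal effect; 0% = wells with enzyme and -100% = buffer wells without enzyme; nearly all actives have a fitted effect of over 50% in size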
Target sequence (B2RXH2 1-337 limits assumed): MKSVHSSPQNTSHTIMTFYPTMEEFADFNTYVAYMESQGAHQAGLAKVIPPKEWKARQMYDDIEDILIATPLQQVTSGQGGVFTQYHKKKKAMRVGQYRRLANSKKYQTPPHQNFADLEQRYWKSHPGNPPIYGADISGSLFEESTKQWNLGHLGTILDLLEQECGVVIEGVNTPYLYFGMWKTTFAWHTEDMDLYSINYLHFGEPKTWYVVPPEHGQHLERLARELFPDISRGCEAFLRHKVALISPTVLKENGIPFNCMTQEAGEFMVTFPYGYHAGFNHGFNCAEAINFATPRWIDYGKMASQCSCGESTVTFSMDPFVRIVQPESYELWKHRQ
Lamin A splicing = qHTS Assay for Modulators of Lamin A Splicing; HeLa LMNA splicing GFP/RFP minigene ratio, 48 h; Potency, µM (top dose mostly 46.1 µM), for inactives: at the top dose ratio change, negative = inhibition, usual class: inhibitors; hit rate 0.01% among 200,000; AID 1487, 2009; active = well fitted inhibition curve with a large enough effect in the signal ratio, with a control signal flat, not every such curve was filed as active; inconclusive = small, poorly fitted or top-dose-only effect, or effect the other way, or a change in a side signal; the % refers to the signal ratio; also: potency is read from the fitted curve at half-maximal effect; % is scaled to controls: 0 for no effect and ±100 for the full control effect
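S3 HeLa cells stably expressing lamin A-EGFP splicing minigene plus DsRed2, 600 cells/well, 48 h compound exposure at 37C. Laser-scanning cytometry; analysed as GFP (500-530 nm)/RFP (575-640 nm) total intensity ratio; 0.5% DMSO vehicle.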
miR-21 reporter = qHTS Assay for Modulators of miRNAs and/orActivators of miR-21. HeLa miR-21 FLuc reporter, luciferase, 48 h. Potency, µM (top dose mostly 38.3 µM), inactives show at the top dose activity change, positive = activation, usual class: activators. 340,000 tested, under 10 active. AID 2288, 2010;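 also: % of control where 0% means no effect; miR-21 action dims this reporter so a rising signal means less miR-21 action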
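HeLa cells endogenously expressing miR-21, stably carrying CMV-driven firefly luciferase with a downstream miR-21 binding site, 2000 cells/well. Titrations up to approximately 40 uM, 48 hours; luciferase luminescence read.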
Numbers without * were called inactive; u = inconclusive; x = no result shown; [ ] = remark or other dose. Unless noted, calls follow the shape of the dose curve; as a rule, active = well fitted curve in the direction sought with a large enough effect; inconclusive = small, poorly fitted or top-dose-only effect, or another doubt; inactive = no such curve, though single readings can be large; an effect the other way counts as inactive or inconclusive.

SMILES | G9a block | Sfp PPTase inh | ALDH1A1 inh | JMJD2E inh | Lamin A splicing | miR-21 reporter
Cc1ccc(-n2c(=O)c3sccc3n(CC(=O)NCc3ccco3)c2=O)cc1 | 79µM* | -5% | -1% | 1% | 3% | 0%
Cc1ccc(C(=O)O)cc1NC(=S)NC(=O)c1ccc(-c2ccc(Cl)cc2)o1 | 35µM* | 50µM* | x | u | x | -4%
Cc1nc(C)c(-c2csc(NCc3ccco3)n2)s1 | u | -2% | -2% | u | -8% | -48%
CC[n+]1ccc2cc(OC)c(OC)cc2c1Cc1ccc(OC)c(OC)c1 | 22µM* | u | -2% | 25µM* | -7%[46 µM] | -2%
COc1ccc(-n2c(CCC(=O)O)ccc2-c2ccc(F)cc2)c(OC)c1 | 40µM* | -4% | x | x | x | -1%
COc1ccc(C(C)=O)cc1COC(=O)CNC(=O)c1ccccc1F | 16%[59 µM] | 8% | 7.1µM* | -1% | -10% | -3%
COc1ccc(/C=C2\N=C(C)OC2=O)cc1[N+](=O)[O-] | u | 11% | 18µM* | 0% | x | 0%
Cc1cccc(N=Nc2c(C)c(C#N)c(O)[nH]c2=O)c1 | 50µM* | 3% | -8% | -1% | u | -11%
Cc1ccc2oc(=O)c3c4cc(O)c(O)cc4oc3c2c1 | x | 9% | 12% | u | x | x
Cc1nc2c(-c3ccc(F)cc3)c(C)nn2c(C)c1CCC(=O)Nc1ccccc1F | 13%[59 µM] | u | x | -16% | x | 2%
Cc1ccc(CNC(=O)c2ccc3nc(SCc4ccc(F)cc4)[nH]c3c2)cc1 | 7.9µM* | x | x | x | x | 23%
CC(=O)N1CCC2(CCCN(Cc3cc(C(F)(F)F)cc(C(F)(F)F)c3)C2)CC1 | -14%[12.7 µM] | 3% | 0% | x | x | x
CC(C)c1ccc(C2N=C(N)Nc3nc4ccccc4n32)cc1 (stereo not drawn) | -7%[59 µM] | x | x | x | x | 7%
Cc1ccc(C(=O)NC(=S)Nc2c(C)ccc3nsnc23)cc1 | 11µM* | 35µM* | u | -20% | -21% | -12%
COCCCn1c(=O)c2ccccc2n(CC(=O)NC2CCCCC2)c1=O | 21% | 8% | x | x | x | -3%
CCC(Sc1nc2nccnc2c(=O)n1Cc1ccc(OC)cc1)C(=O)NC1CCCCC1 (stereo not drawn) | 11%[59 µM] | x | x | x | -14%[46 µM] | -4%
CCOC(=O)C1=C(C)Nc2ccccc2N=C1NC(=O)c1cc(C)on1 | 4%[12.7 µM] | x | x | x | x | x
COc1ccccc1CNC(=O)c1ccc2nc(CCc3ccccc3)oc2c1 | 10%[59 µM] | x | x | x | 2%[46 µM] | 1%
O=C(COc1ccc(Br)cc1)Nc1ccccc1N1CCCC1 | 45µM* | 20% | -4% | -7% | 8%[46 µM] | -2%
Cc1cc(C)c(S(=O)(=O)N2CCCC(C(=O)NCc3ccncc3)C2)c(C)c1 (stereo not drawn) | x | 5% | x | x | x | 0%
CCCCCCCCCC[N+](C)(C)CC/C=C1/c2ccccc2Sc2ccc(Cl)cc21 | u | 32µM* | x | x | x | u
Cc1ccsc1S(=O)(=O)N1CCCC(CCC(=O)NCc2ccccc2F)C1 (stereo not drawn) | 79µM* | -1% | 0% | 0% | u | -2%
O=C(O)COc1ccccc1C1C2C(=O)N(c3ccccc3)C(=O)C2ON1c1ccccc1 (stereo not drawn) | u | 7% | 25µM* | 1% | 2% | -13%
Cc1cccc[n+]1CC(=O)c1ccc(NC(=O)c2ccccc2)cc1 | x | 3% | x | x | x | 0%
O=C(CCC(=O)N1CCSc2ccccc21)NCCc1ccccc1 | 11% | 14% | x | x | x | -4%
SMILES | G9a block | Sfp PPTase inh | ALDH1A1 inh | JMJD2E inh | Lamin A splicing | miR-21 reporter
CCOC(=O)C1=C(C)Nc2ncnn2C1c1cccnc1 (stereo not drawn) | -2%[12.7 µM] | 16% | 8% | -6% | -1% | 0%
Cc1cc(C(=O)N/N=C/c2cc(Br)cc([N+](=O)[O-])c2O)c2ccccc2n1 | u | -2% | -9% | 6.3µM* | u | 15%
CCCS(=O)(=O)Nc1cc2c(cc1NCc1ccccc1)n(C)c(=O)n2C | 16µM* | x | x | x | x | -36%
CCN(CC)CCn1c(-c2ccccc2)nc2c(NCc3ccccc3)nc(C)nc21 | x | 11% | u | u | x | x
CC(=O)c1cc(O)c2ccccc2c1O | 3.2µM* | 45µM* | x | 14µM* | x | -48%
N#CCSc1n[nH]c2nc3c(c(=O)n12)C1(CCCCC1)Cc1ccccc1-3 | x | 50µM* | x | 244% | x | 2%
CCCCOC(=O)C(C)c1c(C)[nH]c(=S)[nH]c1=O (stereo not drawn) | 40µM* | -3% | u | -2% | -5% | -1%
CCc1cccc2c1NC(=O)C2(O)CC(=O)c1cccs1 (stereo not drawn) | 8% | 16% | 14µM* | 2% | 7%[46 µM] | 0%
COc1ccc(NC(=O)CSc2nccn2-c2ccccc2)c(OC)c1 | u | 23% | 9% | 10% | -14% | -8%
COc1cc(C=Nc2cccc(C)c2)c(O)c([N+](=O)[O-])c1 | -21%[59 µM] | 12% | -11% | -5% | 3% | -9%
Cc1ccc2nc(-c3ccc(N4C(=NC(=O)CCC(=O)O)SC5CS(=O)(=O)CC54)cc3)sc2c1 (stereo not drawn) | 45µM* | -6% | u | u | -4% | -69%
Cc1ccc(C)c(N2C(=O)C3C4C=CC(CC4)C3C2=O)c1 (stereo not drawn) | -7%[0.501 µM] | -2% | x | x | x | -5%
Cc1ccccc1Nc1oc(-c2ccccc2)nc1-c1cccc2ccccc12 | x | 0% | 25µM* | -7% | x | x
COCCNC(=O)CN1C(=O)/C(=C/c2ccccc2)Oc2ccc(C(C)(C)C)cc21 | 6%[12.7 µM] | u | x | x | x | 1%
Nc1c2ccccc2nc2ccccc12 | u | 1% | u | u | u | u
NS(=O)(=O)c1cc([C@@]2(O)NC(=O)c3ccccc32)ccc1Cl | 20%[21.5 µM] | 15% | -4%[20.9 µM] | 1%[25.5 µM] | -13% | x
O=C(/C=C/c1ccccc1)NC(=S)NNC(=O)Cc1cccs1 | u | -9% | u | -2% | -11% | -28%
COc1ccc(N2CSC3=C(C#N)C(c4cccc(OC)c4OC)CC(=O)N3C2)cc1 (stereo not drawn) | 2µM* | 3.5µM* | 13µM* | u | 4% | -17%
Cc1nn(-c2nnc(NC3CCCCC3)nn2)c(C)c1Br | 22µM* | 3% | 14µM* | -6% | -8% | -57%
COc1ccc(/C=C2\CCCC(C(=O)C(F)(F)F)=C2O)cc1 | 8.9µM* | -12% | 0.45µM* | -10% | -2% | -15%
Cc1ccccc1Nc1nc(NCc2ccco2)c2ccccc2n1 | u | u | u | u | u | 2%
